Assay outcomes as filed in PubChem BioAssay.
Vif-APOBEC3G blk: qHTS for Inhibitors of Vif-A3G Interactions: qHTS | HeLa A3G-eYFP + Vif (tagged APOBEC3G with the HIV-1 protein that degrades it), YFP fluorescence, overnight | Potency, µM (top dose mostly 46.1 µM), hits mostly inhibitors | actives 0.076% (n = 410,000) | AID 602310, 2012; further: nearly all actives have a fitted effect of over 60% in size
Target sequence (Q9HC16 whole entry, looked up): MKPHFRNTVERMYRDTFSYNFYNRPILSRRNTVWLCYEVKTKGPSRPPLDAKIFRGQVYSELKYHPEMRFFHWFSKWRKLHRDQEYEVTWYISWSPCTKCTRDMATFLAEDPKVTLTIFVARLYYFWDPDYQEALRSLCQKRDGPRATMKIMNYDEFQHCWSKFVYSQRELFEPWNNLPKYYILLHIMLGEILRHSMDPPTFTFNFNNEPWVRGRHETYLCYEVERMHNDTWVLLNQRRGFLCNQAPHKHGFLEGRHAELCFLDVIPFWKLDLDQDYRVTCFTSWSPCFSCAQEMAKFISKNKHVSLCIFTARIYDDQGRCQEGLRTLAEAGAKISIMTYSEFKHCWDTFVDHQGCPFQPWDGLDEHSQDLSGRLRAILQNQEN
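HeLa cells stably expressing Vif and C-terminally eYFP-tagged A3G, seeded overnight at 37 deg C, then exposed to compound by pintool overnight at 37 deg C. Rise in yellow fluorescence (Ex 488/Em 500-530, Acumen) marks blocked Vif-driven A3G degradation.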
IDH1 R132H inh: qHTS for Inhibitors of mutant isocitrate dehydrogenase 1 (IDH1): qHTS | Isocitrate dehydrogenase [NADP] cytoplasmic (Homo sapiens), O75874 | IDH1-R132H enzyme, NADPH consumption, diaphorase/resazurin fluorescence | Potency, µM (doses to about 76.6 µM), usual class: inhibitors | actives 0.093% (n = 390,000); further: nearly all actives have a fitted effect of over 65% in size
Target sequence (O75874 whole entry R132H, stated change not applied): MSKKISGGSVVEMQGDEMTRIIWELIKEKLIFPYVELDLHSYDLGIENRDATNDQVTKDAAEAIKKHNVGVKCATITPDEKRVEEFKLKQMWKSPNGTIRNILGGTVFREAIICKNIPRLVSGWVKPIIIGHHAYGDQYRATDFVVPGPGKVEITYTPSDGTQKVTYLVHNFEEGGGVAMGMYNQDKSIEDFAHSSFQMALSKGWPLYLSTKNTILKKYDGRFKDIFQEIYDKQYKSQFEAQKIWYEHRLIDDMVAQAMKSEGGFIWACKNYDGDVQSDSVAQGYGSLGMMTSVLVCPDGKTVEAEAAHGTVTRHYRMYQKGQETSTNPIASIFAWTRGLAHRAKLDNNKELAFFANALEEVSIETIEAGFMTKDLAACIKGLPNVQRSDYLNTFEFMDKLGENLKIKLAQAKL
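IDH1-R132H (0.5 ug/mL dispensed) in pH 7.5 Tris buffer was preincubated 30 min with compound, then given a substrate mix of 0.016 mM NADPH and 2 mM alpha-KG for 80 min at room temperature; remaining NADPH was read by diaphorase/resazurin fluorescence.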
Pin1 inh: qHTS Assay to Find Inhibitors of Pin1 | Potency, µM (top dose mostly 115 µM), most hits filed as inhibitors | actives 0.009% (n = 390,000) | Pin1 FP peptide displacement, HiFluor488, 10 min | AID 504891, 2011 | Peptidyl-prolyl cis-trans isomerase NIMA-interacting 1 (Homo sapiens), Q13526; active means well fitted inhibition curve with a large enough effect in the polarisation, with a control signal flat, not every such curve was filed as active; inconclusive means small, poorly fitted or top-dose-only effect, or effect the other way, or a change in a side signal; inactive means no such curve, though single readings can be large or run the other way; the % refers to the polarisation
Vif-APOBEC3F blk: qHTS for Inhibitors of Vif-A3F Interactions: qHTS; HeLa A3F-eYFP + Vif (tagged APOBEC3F with the HIV-1 protein that degrades it), YFP fluorescence increase; Potency, µM (top dose mostly 46.1 µM); actives 0.2% (n = 390,000); AID 602313, 2012; further: nearly all actives have a fitted effect of over 65% in size
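HeLa cells stably expressing A3F-eYFP plus Vif, plated and incubated overnight at 37 deg C, then exposed to compounds overnight at 37 deg C. Blocked degradation read as raised yellow fluorescence (Ex 488/Em 500-530).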
LDHA block: qHTS assay for inhibitors of human lactate dehydrogenase | purified LDHA, NADH/diaphorase-resazurin fluorescence; hits give low values | activity change, % (values are at about 110 or 230 µM) | actives 0.15% (n = 480,000); in the data active means activity change below about -30%; inconclusive means mostly about -25% to -30%
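Human LDH5 at 2 nM final in Tris HCl pH 7.4 with 0.06 mM NADH and 0.2 mM pyruvate, reacted 5 minutes at room temperature. Remaining NADH coupled via diaphorase/resazurin; resorufin fluorescence read at 0 and 20 minutes, normalized to enzyme-free and DMSO wells.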
Tb PGK inh: qHTS Assay to Find Inhibitors of Phosphoglycerate Kinase. Phosphoglycerate kinase, glycosomal (Trypanosoma brucei brucei), P07378. PGK/GAPDH coupled, Kinase-Glo luminescence, 60 min. Potency, µM (doses to about 57.5 µM), hits mostly inhibitors. actives 0.043% (n = 380,000); further: nearly all actives have a fitted effect of over 60% in size
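Recombinant glycosomal PGK reaction used 1,3-bisphosphoglycerate generated in-well by GAPDH (100nM final) in 100mM TEA pH 7.6, 5mM MgCl2, 0.01% Tween-20. After 60 minutes at room temperature, ATP was read by Kinase-Glo Plus luminescence end-point.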
Hits are given with their value; ! = not active in a repeat. Shown are actives, neighbours in structure and some others; about 0.49% of the full set was active somewhere. Unless noted, the call rests on the fitted dose curve; in most records, active means well fitted curve in the direction sought with a large enough effect; inconclusive means small, poorly fitted or top-dose-only effect, or another doubt; inactive means no such curve, though single readings can be large; an effect the other way counts as inactive or inconclusive.

Results for Cc1cccn2c(=O)c3cc(C#N)c(=NC(=O)c4cccs4)n(CCCOC(C)C)c3nc12 ?
Vif-APOBEC3G blk: inactive; IDH1 R132H inh: inactive; Pin1 inh: inconclusive; Vif-APOBEC3F blk: 25.1µM; LDHA block: inactive; Tb PGK inh: inactive

Results for COc1cc(/C=C(/C#N)c2ccccn2)ccc1OC(F)F ?
LDHA block: inactive

Results for C=CCN1C=CC(=C/C=C(/C#N)C(=O)OCC)C=C1 ?
Vif-APOBEC3G blk: inconclusive; IDH1 R132H inh: inactive; Pin1 inh: inconclusive; Vif-APOBEC3F blk: 11.2µM; LDHA block: inactive; Tb PGK inh: inactive

Results for COc1cccc(OC)c1NC(=O)CN1CCN(C)CC1 ?
Vif-APOBEC3G blk: inactive; IDH1 R132H inh: inactive; Pin1 inh: inactive; Vif-APOBEC3F blk: inactive; LDHA block: -32.1; Tb PGK inh: inactive

How did Cc1cc(C)c2nc(N3C(=O)C(O)=C(C(=O)c4ccco4)C3c3cccc(O)c3)sc2c1 (configuration not stated) do in these assays?
Vif-APOBEC3G blk: inconclusive; IDH1 R132H inh: 37µM; Pin1 inh: inactive; Vif-APOBEC3F blk: inactive; LDHA block: inactive; Tb PGK inh: inactive

How did CCCc1cc(=O)oc2c(C)c(OC(C)C(=O)NCCCn3ccnc3)ccc12 (configuration not stated) do in these assays?
LDHA block: -33

Results for Cc1ccc(CNS(=O)(=O)c2cc(-c3cc(C)no3)ccc2C)cc1 ?
LDHA block: inactive

How did Cc1nn(CN(Cc2ccccc2)CC(F)(F)F)c(=O)c2ccccc12 do in these assays?
LDHA block: inactive

What do the screens show for `C=CCNC(=S)NNC(=O)c1ccc(CSc2nc(C)cc(C)n2)cc1`?
LDHA block: inactive

How did CCOC(=O)c1c(CC(C)C)csc1/N=C/C1C(=O)CCCC1=O do in these assays?
Vif-APOBEC3G blk: inconclusive; IDH1 R132H inh: inactive; Pin1 inh: inconclusive; Vif-APOBEC3F blk: 22µM; LDHA block: inactive; Tb PGK inh: inactive

How did Cc1cc(N2C(=O)C(O)=C(C(=O)c3ccco3)C2c2cccc(O)c2)no1 (configuration not stated) do in these assays?
Vif-APOBEC3G blk: inactive; IDH1 R132H inh: inactive; Pin1 inh: inactive; Vif-APOBEC3F blk: inactive; LDHA block: inactive; Tb PGK inh: inactive

Results for Cc1ccc(NC(=O)/C=C/c2ccc([N+](=O)[O-])s2)cc1 ?
Vif-APOBEC3G blk: 3.2µM; IDH1 R132H inh: inactive; Pin1 inh: inactive; Vif-APOBEC3F blk: 7.9µM; LDHA block: inactive; Tb PGK inh: inactive

Results for Cn1nc(C(=O)NC2CCCC2)c(Cl)c1C(F)(F)F ?
LDHA block: inactive

How did Cc1cccc(NC(NC(=O)c2ccc(Cl)cc2)C(Cl)(Cl)Cl)c1 (configuration not stated) do in these assays?
LDHA block: inactive

How did CCn1c(SCC(=O)NC2CCCc3ccccc32)nnc1C1CC1 (configuration not stated) do in these assays?
LDHA block: inactive

What do the screens show for `CCCC(=O)N1CCN(c2nc(C)c3c(c2C#N)CCCC3)CC1`?
LDHA block: inactive

How did N#Cc1ccc(/C=C/C(=O)c2ccsc2)cc1 do in these assays?
LDHA block: inactive

Results for O=C(Nc1cc([N+](=O)[O-])ccc1O)c1cccc(NC(=O)c2ccco2)c1 ?
Vif-APOBEC3G blk: inactive; IDH1 R132H inh: inactive; Pin1 inh: inactive; Vif-APOBEC3F blk: inactive; LDHA block: -45; Tb PGK inh: inactive

What do the screens show for `CN(C)CCNc1oc(-c2cccc(Cl)c2)nc1C#N`?
Vif-APOBEC3G blk: inactive; IDH1 R132H inh: inactive; Pin1 inh: inactive; Vif-APOBEC3F blk: inactive; LDHA block: -33!; Tb PGK inh: inactive

Results for CN1C(=O)N(C)c2ccc(C=O)c3cccc1c23 ?
Vif-APOBEC3G blk: inactive; IDH1 R132H inh: inactive; Vif-APOBEC3F blk: 11.2µM; LDHA block: inactive; Tb PGK inh: inactive

Results for Cc1cc(C)cc(NC(=O)CSc2ncnc3ccccc23)c1 ?
LDHA block: inactive

What do the screens show for `O=c1cc(O)c2sc3nc(-c4cccs4)cc(C(F)(F)F)c3c2[nH]1`?
LDHA block: inactive

Results for N#CC1=C(N)C(C#N)(C#N)[C@H](c2c(F)cccc2F)[C@H]2CC3(CC=C12)OCCO3 ?
Vif-APOBEC3G blk: 13µM; IDH1 R132H inh: inactive; Pin1 inh: inconclusive; Vif-APOBEC3F blk: 22µM; LDHA block: inactive; Tb PGK inh: inactive

How did CN(C)c1ccc(/C=C/c2ccnc3c(Cl)cccc23)cc1 do in these assays?
Vif-APOBEC3G blk: 3.5µM

Results for N#CC1=C(N)Oc2cc(N)ccc2C1c1cccc(F)c1 (configuration not stated) ?
Vif-APOBEC3G blk: inconclusive; IDH1 R132H inh: inactive; Pin1 inh: inactive; Vif-APOBEC3F blk: inactive; LDHA block: inactive; Tb PGK inh: inactive

What do the screens show for `Cc1ccc(C(=O)N/N=C/c2ccc([N+](=O)[O-])s2)cc1`?
Vif-APOBEC3G blk: inconclusive; IDH1 R132H inh: inactive; Pin1 inh: inactive; Vif-APOBEC3F blk: inactive; LDHA block: -35; Tb PGK inh: inactive

Results for Cn1c(CCN2CCOCC2)nc2cc(NC(=O)c3ccccc3Cl)ccc21 ?
LDHA block: inactive

How did Cn1c(N/N=C/c2cc3ccccc3nc2Cl)nc2ccccc21 do in these assays?
Vif-APOBEC3G blk: 11µM; IDH1 R132H inh: inactive; Pin1 inh: inconclusive; Vif-APOBEC3F blk: 22µM; LDHA block: inactive; Tb PGK inh: inactive

What do the screens show for `COc1ccc(N/C=C\C(=O)c2ccc(Br)cc2)cc1OC`?
Vif-APOBEC3G blk: inactive; IDH1 R132H inh: inactive; Pin1 inh: inconclusive; Vif-APOBEC3F blk: 31.6µM; LDHA block: inactive; Tb PGK inh: inactive

How did c1ccc(C2=NN(c3ccccc3)CC2)cc1 do in these assays?
Vif-APOBEC3G blk: inactive; IDH1 R132H inh: inactive; Pin1 inh: inactive; Vif-APOBEC3F blk: inactive; LDHA block: inactive; Tb PGK inh: inactive
